Experiment [1] relates to PRMT1 (protein arginine N-methyltransferase 1). Nature of the experiment: PRMT1 binders on small-molecule microarrays, primary screen, biochemical, small-molecule microarray, 635 nm fluorescence (AID 1088).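 Further: binding of Prmt1 protein to compounds spotted on small-molecule microarray slides.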 As to conditions: small-molecule microarray binding, higher = more signal.
Experiment [2] in a line: yeast growth modulation, basal conditions, primary screen, YJM789 clinical isolate, OD600, 24 h (AID 1089).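 Further: growth of clinical yeast isolate S. cerevisiae YJM 789 seeded 1000 cells per well; test concentration not given here.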 The settings on record: S. cerevisiae YJM789 growth, higher = more signal, called active from +8 up or from −8 down.
Experiment [3] can be described thus: fission yeast growth modulation, primary screen, strain 972, OD600, 24 h, no modulator (AID 1090).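 Further: basal condition with compound alone and no growth modifier present; test concentration not given here.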 The settings on record: S. pombe 972 growth, higher = more signal, called active from +8 up or from −8 down.
Experiment [4] can be described thus: S. cerevisiae growth modulation with rapamycin, primary screen, strain BY4716, OD600, 96 h (AID 1091). Further: test concentration not given here. As to conditions: higher = more signal, called active from +8 up or from −8 down.
Experiment [5] deals with Torsin-1A-interacting protein 2 (Homo sapiens) (UniProt Q8NFQ8). Nature of the experiment: LULL1 binders on small-molecule microarray, primary screen, cell lysate, human LULL1 lysate, 635/667 nm fluorescence (AID 1092).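 Further: probe is lysate of COS7 cells overexpressing human LULL1; score merges per-feature 667 nm fluorescence with signal-to-noise.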 As to conditions: hLULL1 lysate binding, 635 nm fluorescence, higher = more signal.
Torsin-1A-interacting protein 2 (Homo sapiens), sequence (Q8NFQ8 whole entry, looked up): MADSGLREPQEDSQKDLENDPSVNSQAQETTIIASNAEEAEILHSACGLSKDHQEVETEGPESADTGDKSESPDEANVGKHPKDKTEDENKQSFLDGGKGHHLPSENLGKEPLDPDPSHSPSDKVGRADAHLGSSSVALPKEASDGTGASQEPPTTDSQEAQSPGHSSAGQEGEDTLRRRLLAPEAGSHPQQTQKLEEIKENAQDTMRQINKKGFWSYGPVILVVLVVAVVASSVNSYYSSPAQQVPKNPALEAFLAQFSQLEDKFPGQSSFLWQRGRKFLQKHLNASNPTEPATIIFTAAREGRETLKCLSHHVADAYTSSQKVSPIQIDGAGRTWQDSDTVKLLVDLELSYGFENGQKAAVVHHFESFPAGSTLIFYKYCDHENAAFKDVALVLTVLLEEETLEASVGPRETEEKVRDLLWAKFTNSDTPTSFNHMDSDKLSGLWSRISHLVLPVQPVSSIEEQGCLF
A short description of experiment [6]: E. coli growth modulation, two-sided OD650, primary screen, E. coli filamentation project, strain DRC41, 24 h (AID 1093).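 Further: MC1000 strain lacking acrAB efflux and sulA so SOS filamentation is blocked; test concentration not given here.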 As to conditions: OD650, 24 h, higher = more signal, called active from +8 up or from −8 down.
The nature of experiment [7]: small-molecule microarray binders of probe aLefty2, primary screen, biochemical, biotinylated probe, 635/667 nm fluorescence (AID 1094).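 Further: score merges spot fluorescence near 667 nm with spot signal-to-noise ratio.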 As to conditions: higher = more signal.
Experiment [8] deals with Noggin (protein binding on small-molecule microarray). Nature of the experiment: Noggin binders on small-molecule microarray, primary screen, biochemical, 635/667 nm fluorescence (AID 1095).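 Further: score merges 667 nm feature fluorescence with signal to noise over triplicate slides.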 The settings on record: 635 nm fluorescence, higher = more signal.
Experiment [9] addresses Neurogenic locus notch homolog protein 3 (Homo sapiens) (UniProt Q9UM47). Nature of the experiment: NOTCH3 binders on small-molecule microarray, primary screen, biochemical, 635/667 nm fluorescence (AID 1096). As to conditions: NOTCH3 binding, 635 nm fluorescence, higher = more signal.
A short description of experiment [10]: small-molecule microarray binders of probe aEGFR, primary screen, biochemical, biotinylated probe, 635/667 nm fluorescence (AID 1097).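 Further: probe is a biotinylated anti-EGFR antibody binding compounds printed on slides; score combines fluorescence near 667 nm and signal to noise of each spot.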 As to conditions: higher = more signal.
Experiment [11] deals with Plasmodium falciparum Sir2 (PF13_0152, Sir2A). Nature of the experiment: pfSir2 binders on small-molecule microarrays, primary screen, biochemical, small-molecule microarray, 635 nm fluorescence (AID 1098).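 Further: score merges spot fluorescence intensity with its signal-to-noise ratio.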 As to conditions: small-molecule microarray binding, fluorescence 635 nm; higher = more signal.
A short description of experiment [12]: small-molecule microarray binders of probe aDKK1, primary screen, biochemical, biotinylated probe, 635/667 nm fluorescence (AID 1099).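 Further: score merges 667nm spot fluorescence with signal to noise across triplicate slides; reference of the scale not given here.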 The settings on record: higher = more signal.
The nature of experiment [13]: small-molecule microarray binders of probe aCHRDL2, primary screen, biochemical, biotinylated probe, 635/667 nm fluorescence (AID 1100). As to conditions: higher = more signal.
Experiment [14] is described as follows: splicing luciferase reporter signal modulators, primary screen, spliceosome inhibition project, cell-based, HEK293, splice +/- reporter (AID 1101).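 Further: HEK293 cells carrying a splicing-competent luciferase reporter gene; test concentration not given here.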 The settings on record: luminescence, 24 h, higher = more signal, called active from +8 up or from −8 down. On the technique in general: Reporter assays use an easily measured gene product as a stand-in for the process of interest.

In experiment [15] the target is Fibroblast growth factor 10 (Homo sapiens) (UniProt O15520). Nature of the experiment: FGF10 binders on small-molecule microarrays, primary screen, biochemical, small-molecule microarray, 635 nm fluorescence (AID 1102). As to conditions: FGF10 binding, fluorescence 635 nm, higher = more signal.
Fibroblast growth factor 10 (Homo sapiens), sequence (O15520 whole entry, looked up): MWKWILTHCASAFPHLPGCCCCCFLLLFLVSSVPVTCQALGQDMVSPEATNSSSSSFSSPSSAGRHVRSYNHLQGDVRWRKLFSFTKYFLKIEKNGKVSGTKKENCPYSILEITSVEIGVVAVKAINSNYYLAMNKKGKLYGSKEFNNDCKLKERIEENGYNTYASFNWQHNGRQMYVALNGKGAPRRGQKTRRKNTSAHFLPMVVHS
Experiment [16] relates to glycogen synthase kinase-3 (GSK3A per assay name; protocol says GSK3B). Nature of the experiment: GSK3 binders on small-molecule microarrays, primary screen, biochemical, small-molecule microarray, 635 nm fluorescence, GSK3A (AID 1103). Further: the record names both GSK3A and GSK3B. The settings on record: small-molecule microarray binding, fluorescence 635 nm; higher = more signal.
In experiment [17] the target is Epidermal growth factor receptor (Homo sapiens) (UniProt P00533). Nature of the experiment: EGFR binders on small-molecule microarrays, primary screen, biochemical, small-molecule microarray, 635 nm fluorescence (AID 1104).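 Further: score merges 667 nm emission intensity with spot signal to noise over triplicate slides.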 The settings on record: EGFR binding, higher = more signal.
Epidermal growth factor receptor (Homo sapiens), sequence (P00533 whole entry, looked up): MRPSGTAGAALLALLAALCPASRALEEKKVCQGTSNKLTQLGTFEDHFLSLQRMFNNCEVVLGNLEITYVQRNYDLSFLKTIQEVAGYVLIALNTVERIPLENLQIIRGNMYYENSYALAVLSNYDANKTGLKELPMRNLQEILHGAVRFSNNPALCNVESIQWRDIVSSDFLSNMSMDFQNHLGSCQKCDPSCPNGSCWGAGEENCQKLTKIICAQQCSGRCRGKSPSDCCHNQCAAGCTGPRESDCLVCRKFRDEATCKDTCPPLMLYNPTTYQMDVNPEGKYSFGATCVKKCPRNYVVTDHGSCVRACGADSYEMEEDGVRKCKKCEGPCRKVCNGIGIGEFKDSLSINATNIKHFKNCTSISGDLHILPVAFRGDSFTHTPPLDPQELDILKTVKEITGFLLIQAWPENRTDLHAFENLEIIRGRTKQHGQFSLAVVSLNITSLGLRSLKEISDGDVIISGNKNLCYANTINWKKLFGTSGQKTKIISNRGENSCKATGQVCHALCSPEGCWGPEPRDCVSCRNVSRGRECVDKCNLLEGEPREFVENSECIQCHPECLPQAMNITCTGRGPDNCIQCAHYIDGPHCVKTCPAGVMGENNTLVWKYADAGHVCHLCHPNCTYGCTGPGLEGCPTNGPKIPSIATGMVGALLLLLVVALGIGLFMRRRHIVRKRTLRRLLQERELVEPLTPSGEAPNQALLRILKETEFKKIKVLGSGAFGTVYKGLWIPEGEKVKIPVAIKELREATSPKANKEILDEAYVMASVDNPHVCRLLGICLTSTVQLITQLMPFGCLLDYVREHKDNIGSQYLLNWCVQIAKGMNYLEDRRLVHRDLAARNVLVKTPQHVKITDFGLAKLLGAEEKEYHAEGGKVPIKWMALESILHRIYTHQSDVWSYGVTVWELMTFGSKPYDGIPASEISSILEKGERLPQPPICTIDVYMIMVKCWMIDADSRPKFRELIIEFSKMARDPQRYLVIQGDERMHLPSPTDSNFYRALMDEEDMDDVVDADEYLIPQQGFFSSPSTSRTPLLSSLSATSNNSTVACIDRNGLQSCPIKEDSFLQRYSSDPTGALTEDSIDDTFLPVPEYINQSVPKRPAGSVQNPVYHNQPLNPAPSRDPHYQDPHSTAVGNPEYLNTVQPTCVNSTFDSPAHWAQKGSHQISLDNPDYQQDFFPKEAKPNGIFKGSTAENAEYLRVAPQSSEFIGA
The target of experiment [18] is Follistatin-related protein 3 (Homo sapiens) (UniProt O95633). Nature of the experiment: FSTL3 binders on small-molecule microarrays, primary screen, biochemical, small-molecule microarray, 635 nm fluorescence (AID 1105).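 Further: score merges emission near 667 nm and signal to noise per printed spot across three slides.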 As to conditions: FSTL3 binding, higher = more signal.
Follistatin-related protein 3 (Homo sapiens), sequence (O95633 whole entry, looked up): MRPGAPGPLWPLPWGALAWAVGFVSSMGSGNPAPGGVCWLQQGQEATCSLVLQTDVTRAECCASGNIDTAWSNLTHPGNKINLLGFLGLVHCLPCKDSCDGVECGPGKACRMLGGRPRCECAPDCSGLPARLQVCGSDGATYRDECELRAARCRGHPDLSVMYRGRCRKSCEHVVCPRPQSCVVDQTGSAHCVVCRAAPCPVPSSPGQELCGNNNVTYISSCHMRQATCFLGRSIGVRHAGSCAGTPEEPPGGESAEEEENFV
Experiment [19] deals with Dickkopf-related protein 1 (Homo sapiens) (UniProt O94907). Nature of the experiment: DKK1 binders on small-molecule microarrays, primary screen, biochemical, small-molecule microarray, 635 nm fluorescence scan (AID 1106).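 Further: score merges emission near 667 nm with signal to noise over three replicate slides.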 As to conditions: DKK1 binding, higher = more signal.
Dickkopf-related protein 1 (Homo sapiens), sequence (O94907 whole entry, looked up): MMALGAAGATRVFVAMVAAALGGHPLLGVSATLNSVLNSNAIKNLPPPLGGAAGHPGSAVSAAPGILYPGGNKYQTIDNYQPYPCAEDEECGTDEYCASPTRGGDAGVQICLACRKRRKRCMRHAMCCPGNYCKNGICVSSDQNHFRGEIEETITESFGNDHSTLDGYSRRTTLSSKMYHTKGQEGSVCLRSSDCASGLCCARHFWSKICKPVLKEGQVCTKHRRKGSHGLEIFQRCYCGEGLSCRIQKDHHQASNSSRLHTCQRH
In experiment [20] the test system is Inhibin beta A chain (activin A). Nature of the experiment: INHBA (activin A) binders on microarrays, primary screen, biochemical, small-molecule microarray, 635 nm fluorescence scan (AID 1107).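 Further: mouse activin A protein probed at 4.33 µg/mL on printed slides; score merges bound-protein fluorescence near 667 nm with spot signal-to-noise.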 As to conditions: small-molecule microarray binding, higher = more signal.

For five molecules, composite z-score and z-score results are on record in PubChem BioAssay.

Molecules are shown by their SMILES. Calls of active or inactive are those of the source.

Neurogenic locus notch homolog protein 3 (Homo sapiens), sequence (Q9UM47 whole entry, looked up): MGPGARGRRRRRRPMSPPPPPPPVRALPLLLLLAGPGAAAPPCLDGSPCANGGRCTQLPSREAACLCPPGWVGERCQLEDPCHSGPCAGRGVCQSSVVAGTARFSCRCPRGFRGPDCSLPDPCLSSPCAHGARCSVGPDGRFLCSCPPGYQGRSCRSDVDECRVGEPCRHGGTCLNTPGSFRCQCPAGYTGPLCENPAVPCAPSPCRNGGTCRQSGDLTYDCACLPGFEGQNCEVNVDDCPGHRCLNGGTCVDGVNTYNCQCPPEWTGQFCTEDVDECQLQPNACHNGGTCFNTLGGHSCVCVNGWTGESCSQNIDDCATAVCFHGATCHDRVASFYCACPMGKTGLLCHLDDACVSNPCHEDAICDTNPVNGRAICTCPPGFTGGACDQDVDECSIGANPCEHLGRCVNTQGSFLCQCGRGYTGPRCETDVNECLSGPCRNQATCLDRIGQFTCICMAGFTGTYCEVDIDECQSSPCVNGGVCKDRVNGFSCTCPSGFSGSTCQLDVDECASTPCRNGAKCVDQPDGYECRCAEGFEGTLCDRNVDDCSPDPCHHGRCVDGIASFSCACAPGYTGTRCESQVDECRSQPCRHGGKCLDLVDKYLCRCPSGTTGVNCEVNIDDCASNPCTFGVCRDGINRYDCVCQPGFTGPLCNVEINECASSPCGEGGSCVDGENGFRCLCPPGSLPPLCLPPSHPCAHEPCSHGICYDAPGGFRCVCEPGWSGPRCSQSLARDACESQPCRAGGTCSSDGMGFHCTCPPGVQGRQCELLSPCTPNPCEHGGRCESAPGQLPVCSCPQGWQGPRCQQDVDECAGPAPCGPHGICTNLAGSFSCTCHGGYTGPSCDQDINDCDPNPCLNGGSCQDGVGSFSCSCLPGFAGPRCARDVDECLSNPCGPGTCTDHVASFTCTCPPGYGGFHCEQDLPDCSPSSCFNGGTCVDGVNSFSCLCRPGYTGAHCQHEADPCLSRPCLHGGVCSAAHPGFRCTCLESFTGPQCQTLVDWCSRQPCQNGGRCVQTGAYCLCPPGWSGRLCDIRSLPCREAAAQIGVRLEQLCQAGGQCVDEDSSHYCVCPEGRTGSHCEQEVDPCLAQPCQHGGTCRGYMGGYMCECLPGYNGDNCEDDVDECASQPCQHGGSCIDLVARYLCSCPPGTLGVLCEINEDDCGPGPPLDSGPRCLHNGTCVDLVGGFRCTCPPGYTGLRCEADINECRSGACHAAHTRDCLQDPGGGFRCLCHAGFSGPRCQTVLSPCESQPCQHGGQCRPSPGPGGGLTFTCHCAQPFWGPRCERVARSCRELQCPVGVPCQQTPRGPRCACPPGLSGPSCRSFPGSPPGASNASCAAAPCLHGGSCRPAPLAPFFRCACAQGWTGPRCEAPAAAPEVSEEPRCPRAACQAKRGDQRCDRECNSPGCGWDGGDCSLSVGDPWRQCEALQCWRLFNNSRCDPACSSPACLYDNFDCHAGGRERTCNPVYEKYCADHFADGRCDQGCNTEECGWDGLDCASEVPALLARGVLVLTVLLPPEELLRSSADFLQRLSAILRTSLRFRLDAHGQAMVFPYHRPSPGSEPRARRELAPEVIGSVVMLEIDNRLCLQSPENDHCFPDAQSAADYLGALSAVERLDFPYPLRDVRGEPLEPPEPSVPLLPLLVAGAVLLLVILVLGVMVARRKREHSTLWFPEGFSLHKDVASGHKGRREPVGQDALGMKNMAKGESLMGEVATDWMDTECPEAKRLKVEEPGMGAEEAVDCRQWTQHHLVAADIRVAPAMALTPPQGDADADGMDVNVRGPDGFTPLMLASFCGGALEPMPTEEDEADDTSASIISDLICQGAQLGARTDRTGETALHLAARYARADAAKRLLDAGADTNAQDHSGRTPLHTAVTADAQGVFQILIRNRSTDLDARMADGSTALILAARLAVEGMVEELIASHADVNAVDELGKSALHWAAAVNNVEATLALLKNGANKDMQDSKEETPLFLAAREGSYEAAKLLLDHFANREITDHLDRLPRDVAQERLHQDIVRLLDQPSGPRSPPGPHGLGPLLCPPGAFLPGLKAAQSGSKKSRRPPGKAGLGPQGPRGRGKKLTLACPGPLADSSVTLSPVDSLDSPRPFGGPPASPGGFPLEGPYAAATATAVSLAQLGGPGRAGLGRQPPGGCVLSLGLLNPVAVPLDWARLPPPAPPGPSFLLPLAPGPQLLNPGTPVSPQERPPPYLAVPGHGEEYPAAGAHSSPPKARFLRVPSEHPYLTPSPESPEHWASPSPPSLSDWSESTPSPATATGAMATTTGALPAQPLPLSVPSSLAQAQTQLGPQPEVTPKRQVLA

On to `C=C(C(=O)CC[C@H](OC(=O)c1cccnc1)c1ccc(CO)o1)C(C)C`, for which the composite z-score in [1] was found to be 1.51; in [5] it was 1.34; in [7], 0.152; in [8], 1.02; in experiment [9], 0.623; in experiment [10] it was 0.0504. Also, the composite z-score in [11] is 1.08; in experiment [12], 0.0114; in experiment [13], -0.239; in experiment [15], 0.866; in experiment [16], 0.836; in experiment [17], 0.0193. Besides, the composite z-score in [18] stood at 0.406; in experiment [19], 0.603; in experiment [20], 0.935. Besides, the z-score is -1.23 (inactive) in experiment [2]; -0.796 (inactive) in [3]; -0.719 (inactive) in experiment [4]; -0.605 (inactive) in experiment [6]; 0.586 (inactive) in [14].
Regarding `COCCOC(=O)N1C(=O)[C@@]2(c3cc(C#Cc4ccc(OC)cc4)ccc31)[C@H](C(=O)N1CCN(c3ncccn3)CC1)[C@H]1C(=O)O[C@H](c3ccccc3)[C@H](c3ccccc3)N1[C@@H]2c1ccccc1OCCO`, the composite z-score was 1.45 in [1]; 2.17 in experiment [5]; -0.0917 in [7]; 0.735 in [8]; 0.605 in experiment [9]; -0.0382 in experiment [10]. The composite z-score was 0.625 in experiment [11]; -0.0221 in [12]; 0.221 in [13]; 0.343 in [15]; -0.142 in experiment [16]; 0.139 in [17]. Also, the composite z-score in experiment [18] is -0.181; in experiment [19], -0.163; in [20] it was 0.443. The z-score in [2] is 3.33 (inactive); in experiment [3], 2.27 (inactive); in [4] it was 7.9 (inactive); in [6], -0.332 (inactive); in experiment [14], -0.562 (inactive).
On to `CO[C@H]1O[C@H](CO)[C@@H](OC(=O)Nc2ccc(Oc3ccccc3)cc2)[C@H](OC(=O)Nc2ccccc2-c2ccccc2)[C@@H]1OC(=O)Nc1ccccc1-c1ccccc1`, for which the composite z-score was found to be 1.54 in [1]; 2.72 in [5]; 0.143 in experiment [7]; 0.156 in experiment [8]; 1.12 in experiment [9]; 0.425 in experiment [10]. Also, the composite z-score in experiment [11] is 1.31; in experiment [12] it was 0.686; in [13], 0.609; in experiment [15], 0.959; in [16] it was 1.15; in experiment [17], 0.223. The composite z-score came out at 0.787 in experiment [18], 0.338 in [19] and 0.586 in experiment [20]. For the same molecule, the z-score in experiment [2] is 1.96 (inactive); in experiment [3], 0.592 (inactive); in [4], 0.974 (inactive); in [6], 1.39 (inactive); in experiment [14], -1.52 (inactive).
For `CO[C@H]1O[C@H](CO)[C@@H](OC(=O)c2ccc(Br)cc2)[C@@H]2OC(=O)[C@@H](Cc3ccc4ccccc4c3)C/C=C/C[C@H](Cc3ccc4ccccc4c3)C(=O)O[C@@H]12`, the composite z-score in experiment [1] is 1.45; in experiment [5], 2.82; in [7], -0.0375; in [8], 0.0104; in experiment [9], 0.478; in experiment [10], -0.112. For the same molecule, the composite z-score in experiment [11] is 0.995; in experiment [12], 0.463; in experiment [13] it was 0.769; in experiment [15] it was 0.429; in experiment [16] it was 0.548; in experiment [17], -0.567. In addition, the composite z-score in [18] was 0.323; in experiment [19], -0.54; in experiment [20] it was 0.588. The z-score in experiment [2] is -2.76 (inactive); in experiment [3], -2.35 (inactive); in experiment [4], -0.842 (inactive); in experiment [6] it was 0.0001 (inactive); in experiment [14], -0.83 (inactive).
Turning to `O=c1cccc(-c2ccc(C(F)(F)F)cc2)o1`, the composite z-score in [1] is -1.99; in [5] it was -0.0985; in experiment [7] it was -0.16; in experiment [8], -0.161; in [9], -0.894; in experiment [10], -0.22. For the same molecule, the composite z-score in experiment [11] is -0.426; in [12], -0.0458; in experiment [13] it was 0.239; in experiment [15] it was -0.46; in experiment [16], -0.762; in experiment [17], -0.215. Further, the figures for the composite z-score in experiment [18], in [19] and in experiment [20] were -0.936, -0.572 and 0.339, respectively. In addition, the z-score in experiment [2] is -2.99 (inactive); in experiment [3], -8.39 (active); in experiment [4] it was 0.427 (inactive); in experiment [6], -0.491 (inactive); in experiment [14] it was 0.0423 (inactive).
